# PLK1 PBD inh = qHTS for Inhibitors of PLK1-PDB (polo-like kinase 1 - polo-box domain): Primary Screen. actives 2.8% (n = 360,000). Potency, µM, without a hit: max response, negative = inhibition, usual class: inhibitors. Plk1 PBD binding of FITC phosphopeptide, fluorescence polarization. AID 720504, 2013. Serine/threonine-protein kinase PLK1 (Homo sapiens), P53350; further: series mostly up to about 57 µM; on the % scale 0 is the no-effect control and ±100 the full control effect; nearly all actives have a fitted effect of over 65% in size
# JMJD2A Tudor = qHTS Assay for Inhibitors of JMJD2A-Tudor Domain | Lysine-specific demethylase 4A (Homo sapiens), O75164 | AlphaScreen JMJD2A-Tudor / H3K4me3 peptide binding | actives 4.4% (n = 390,000) | Potency, µM (series often up to 114 µM), for inactives: at the highest dose activity change, negative = inhibition, actives largely listed as inhibitors; further: on the % scale 0 is the no-effect control and ±100 the full control effect; nearly all actives have a fitted effect of over 50% in size
# BAZ2B inh = qHTS Assay for Inhibitors of BAZ2B | Bromodomain adjacent to zinc finger domain protein 2B (Homo sapiens), Q9UIF8 | AlphaScreen BAZ2B-H3K14Ac peptide displacement | Potency, µM (highest dose often 114 µM), inactives show at the highest dose activity change, negative = inhibition, usual class: inhibitors | actives 4.4% (n = 360,000); further: on the % scale 0 is the no-effect control and ±100 the full control effect; nearly all actives have a fitted effect of over 60% in size
#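 Complex of BAZ2B and biotin-H3K14Ac (50 nM apiece) forms over 30 min at RT, then faces library compounds up to 110 uM for another 30 min; AlphaScreen beads added, 20 min dark incubation, luminescence read.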
# HP1b binding inh = HTS for Inhibitors of HP1-beta Chromodomain Interactions with Methylated Histone Tails; AlphaScreen HP1-beta / biotin-H3K9me3 peptide binding; AID 540317, 2011; Potency, µM (highest dose often 114 µM), for the others: at the top dose activity change, negative = inhibition, usual class: inhibitors; Chromobox protein homolog 1 (Homo sapiens), P83916; actives 0.56% (n = 390,000); further: nearly all actives have a fitted effect of over 70% in size
# Target sequence (P83916 whole entry, looked up): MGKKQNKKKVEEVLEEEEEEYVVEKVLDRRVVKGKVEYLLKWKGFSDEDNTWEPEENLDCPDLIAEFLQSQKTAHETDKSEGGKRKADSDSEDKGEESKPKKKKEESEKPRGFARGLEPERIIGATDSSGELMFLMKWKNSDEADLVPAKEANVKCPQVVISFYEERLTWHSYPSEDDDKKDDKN
#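 HP1-beta protein (50 nM final) preincubated 30 min at room temperature with biotinylated H3(1-18)K9me3 peptide (50 nM) in PBS pH 7.4, 0.01% Tween-20, then compound added for 30 min. AlphaScreen streptavidin donor/nickel chelate acceptor beads (10 ug/mL final), 30 min dark, luminescence read.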
# G9a inh = qHTS Assay for Inhibitors of Histone Lysine Methyltransferase G9a | G9a H3K9 monomethylation, AlphaScreen, 2 h | Potency, µM (titrated, usually from 102 µM), for the others: top-dose activity, negative = inhibition, usual class: inhibitors | actives 8.8% (n = 350,000); further: on the % scale 0 is the no-effect control and ±100 the full control effect; nearly all actives have a fitted effect of over 75% in size
# Target sequence (Q96KQ7 913-1193 limits assumed): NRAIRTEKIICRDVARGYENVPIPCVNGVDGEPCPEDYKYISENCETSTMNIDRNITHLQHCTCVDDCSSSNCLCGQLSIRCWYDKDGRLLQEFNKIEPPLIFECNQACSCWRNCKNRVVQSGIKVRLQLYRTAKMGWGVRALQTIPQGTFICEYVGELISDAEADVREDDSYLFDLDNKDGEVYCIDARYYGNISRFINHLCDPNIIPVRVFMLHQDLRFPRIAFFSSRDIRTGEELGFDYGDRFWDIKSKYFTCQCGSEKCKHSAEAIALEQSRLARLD
#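 Using a bead-based AlphaScreen, monomethylated H3K9 product from 2 h room-temperature reactions (G9a 20 nM, peptide 500 nM, SAM 20 uM) was detected with 0.5 ug/mL rabbit anti-H3K9me1 antibody.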
# Sfp PPTase inh = qHTS Assay for Inhibitors of Bacillus subtilis Sfp phosphopantetheinyl transferase (PPTase); 4'-phosphopantetheinyl transferase ffp (Bacillus subtilis), Q9F4F7; Biochemical Sfp PPTase activity, qHTS; Potency, µM, for inactives: largest response in the series, negative = inhibition, most hits filed as inhibitors; actives 3.5% (n = 310,000);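 further: the enzyme is Sfp with the accession as filed and its product quenches rhodamine fluorescence; 0% = enzyme reaction without inhibitor and -100% = no enzyme wells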
#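 After 15 min at room temperature with compound, 15 nM Sfp received 5 uM rhodamine-CoA plus 12.5 uM BHQ-2-ybbR (50 mM Hepes pH 7.6, 10 mM MgCl2). Rate came from the fluorescence difference over 30 min, ex 525/em 598 nm.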
# Starred values were filed as active, the others as inactive; ? = inconclusive; nt = not tested or not shown; ! = a repeat was not active; [ ] = dose if it differs, or a comment. An excerpt weighted towards active compounds, which were near 12% of everything screened. The call rests on the fitted dose curve; in most records, active means well fitted curve in the direction sought with a large enough effect; inconclusive means small, poorly fitted or top-dose-only effect, or another doubt; inactive means no such curve, though single readings can be large; an effect the other way counts as inactive or inconclusive. Potency means the concentration at half of the fitted maximal effect.
SMILES,PLK1 PBD inh,JMJD2A Tudor,BAZ2B inh,HP1b binding inh,G9a inh,Sfp PPTase inh
O=C(CSCc1cnn(-c2ccccc2)c1-n1cccc1)N1CCN(Cc2ccccc2)CC1,2%,?,?,-15%,40µM*,-5%
O=C(O)c1ccc(Nc2nc(-c3cccnc3)cs2)cc1,-10%,-7%,1%,10%,?,89µM*
COc1ccc(CNC(=O)C[C@H]2C[C@H](C(=O)N3CCCCC3)[C@@]3(CCc4ccccc4)c4[nH]c5cc(-c6ccco6)ccc5c4CCN3C2=O)cc1OC,24µM*,?,nt,-6%,nt,nt
COC(=O)/C(=C1/OC(=O)C(c2ccccc2)=C1O)c1ccccc1,nt,nt,nt,nt,nt,-8%
CN(c1ccccc1)S(=O)(=O)c1ccc(C(=O)Nc2nnc(-c3ccco3)o2)cc1,?,-31%,nt,31%,?,-17%
CCC(C)[C@H](NC(=O)C1CC(=O)N(c2ccc(OC)cc2)C1)C(=O)NC1CCCC1 (stereo not given in full),-11%,-20%,0%,71%,21%,4%
Cc1c(Cc2ccccc2)sc(NC(=O)Cc2ccccc2)c1C(N)=O,11µM*,-31%,nt,-52%,nt,nt
O=c1[nH]cnc2sc3c(c12)CCN(Cc1ccccc1)C3,-16%,-16%,-17%,23%,?,15%
Cc1csc(NC(=O)c2cccc([N+](=O)[O-])c2C(=O)O)n1,-11%,-12%,-8%,31%,-12%[0.501 µM],11%
CN(C)C1(CNC(=O)COc2cccc(Cl)c2)CCCCC1,nt,-26%,-13%,28%,2%[59 µM],nt
Cc1ccccc1NC(=O)CSc1nnc(-c2cccc(Cl)c2)o1,nt,-5%,-22%,35%,-2%[59 µM],nt
CC1=NN(C(C#N)c2ccc([N+](=O)[O-])cc2)C(C)(C)C1 (stereo not given),3%,22µM*,-36%,-20%,?,1%
Cc1ccc(C)c(OCC(=O)Nc2cc(C(=O)O)cc(C(=O)O)c2)c1,-5%,-23%,-7%,1%,45µM*,-21%
CCN(CC)S(=O)(=O)c1cccc(-n2c(O)c(C=Nc3ccccc3C(=O)O)c3ccccc3c2=O)c1,24µM*,-22%[11.4 µM],-38%,-3%,-49%[59 µM],2%
N#C/C(=C\c1ccc(O)c(O)c1)C(=O)NCCCc1ccccc1,-19%,45µM*,8.9µM*,?,3.4µM*,63µM*!
CCOC(=O)c1ccc(CN2CCCC(C)(C(=O)NCCOC)C2)cc1 (stereo not given),-9%,nt,nt,nt,nt,nt
COc1ccc(-c2nc3ccc(NC(C)=O)cc3c(=O)n2Cc2cccc(Cl)c2)cc1COc1ccc(NC(C)=O)cc1,nt,79µM*,nt,-5%,nt,nt
Cc1coc2c1c(C)cc1oc(=O)c(CC(=O)N[C@@H](CC(C)C)C(=O)O)c(C)c12,-14%,-29%,2%,18%,50µM*,2%
Cc1ccc(S(=O)(=O)N2CCOCC2)cc1NC(=O)CSc1nc(N)cc(=O)[nH]1,-20%,0%,1%,33%,nt,71µM*
CCOC(=O)Cc1csc(NC(=O)c2ccco2)n1,-4%,79µM*,-3%,15%,-5%[12.7 µM],-1%
CC(C)(C)c1ccc2c(S(=O)(=O)O)c(C(C)(C)C)ccc2c1,nt,nt,nt,nt,3%[12.7 µM],3%
C=CCNC(=O)c1ccc(Cn2c(=S)[nH]c3cc4c(cc3c2=O)OCO4)cc1,-16%,?,-9%,8%,12%[59 µM],26%
O=C1NC[C@@H](c2ccccc2)OC(=O)[C@H](Cc2ccc(F)cc2)C/C=C\C[C@@H]1CC(=O)N(CCO)Cc1ccccc1,-9%,-34%,nt,22%,nt,nt
COc1cccc(NC(=S)/C(=C(\[O-])c2ccc(C)c([N+](=O)[O-])c2)[n+]2ccccc2)c1,-27%,?,?,-22%,?,56µM*
Cc1ccc(OCc2n[nH]c(=S)n2-c2ccc(Cl)cc2)cc1,-29%,?,-38%,12%,3.2µM*,6%

# Screening data deposited in PubChem BioAssay by National Center for Advancing Translational Sciences (NCATS).
